# Experimental data reported in PubChem BioAssay (Tox21).
# “And” between values parts separate entries of the source, which are not always exact repeats. Equal entries are not always repeated. Inconclusive results are not listed. Where a call stands in place of a potency, no number is given. The source holds several records for some structures; these can differ, active in one and inactive in another. The source made the active and inactive calls. Unless noted, calls follow the shape of the dose curve; as a rule, active = well fitted curve in the direction sought with a large enough effect in the repeat runs; inconclusive = weak or mixed curves; inactive = no such curve, though single readings can be large; an effect the other way counts as inactive or inconclusive.
# Tests used:
# [1] = qHTS assay to identify small molecule agonists of the estrogen receptor alpha (ER-alpha) signaling pathway in the presence of an antagonist - cell viability counter screen (AID 1259386);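 also: series mostly up to about 92 µM; cells exposed to compounds for 22 h at 37 °C before the viability read; nearly all actives have a fitted effect of over 30% in size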
# In short: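 Cells are starved of estrogens for 5 days in charcoal-stripped serum, seeded for 24hr and co-treated with ICI-182,780 (10.0nM final) and test compounds. After 22hr at 37C, viability is read as CellTiter-Fluor fluorescence.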
# [2] = molecular target: Progesterone receptor (Homo sapiens) (UniProt P06401); experiment: qHTS assay to identify small molecule agonists of the progesterone receptor (PR) signaling pathway (AID 1346784; calls by dose curve; also: nearly all actives have a fitted effect of over 30% in size)
# Progesterone receptor (Homo sapiens), sequence (P06401 whole entry, looked up): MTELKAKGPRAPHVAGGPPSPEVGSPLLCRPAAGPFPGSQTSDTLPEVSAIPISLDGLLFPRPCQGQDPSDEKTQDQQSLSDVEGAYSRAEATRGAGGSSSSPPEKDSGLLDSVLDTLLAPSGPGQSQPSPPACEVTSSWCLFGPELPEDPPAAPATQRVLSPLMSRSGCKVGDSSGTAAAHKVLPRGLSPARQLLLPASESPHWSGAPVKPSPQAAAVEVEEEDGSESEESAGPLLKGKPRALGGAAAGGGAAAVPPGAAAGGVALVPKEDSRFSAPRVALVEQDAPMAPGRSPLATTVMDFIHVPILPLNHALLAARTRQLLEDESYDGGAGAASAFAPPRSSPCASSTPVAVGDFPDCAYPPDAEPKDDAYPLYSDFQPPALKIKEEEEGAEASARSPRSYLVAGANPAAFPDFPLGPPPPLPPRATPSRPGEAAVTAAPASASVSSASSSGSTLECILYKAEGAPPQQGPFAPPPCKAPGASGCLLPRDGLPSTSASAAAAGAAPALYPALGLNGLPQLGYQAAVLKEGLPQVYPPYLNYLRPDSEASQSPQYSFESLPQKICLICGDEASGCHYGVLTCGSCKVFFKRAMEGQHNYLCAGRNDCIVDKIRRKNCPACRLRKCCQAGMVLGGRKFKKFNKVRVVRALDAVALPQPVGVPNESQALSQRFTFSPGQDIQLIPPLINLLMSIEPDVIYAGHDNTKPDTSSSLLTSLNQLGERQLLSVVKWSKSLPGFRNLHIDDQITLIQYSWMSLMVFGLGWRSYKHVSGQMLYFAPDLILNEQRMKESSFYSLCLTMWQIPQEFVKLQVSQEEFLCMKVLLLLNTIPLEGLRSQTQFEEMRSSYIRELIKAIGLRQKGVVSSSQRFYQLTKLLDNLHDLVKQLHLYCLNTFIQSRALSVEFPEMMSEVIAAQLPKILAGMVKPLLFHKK
# In short: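 PR-UAS-bla HEK 293T cells carrying a UAS-driven beta-lactamase reporter were seeded in medium with 2% charcoal-stripped FBS, preincubated 6 hr at 37C, then exposed to compounds in DMSO for 16 hr; agonism was read by LiveBLAzer B/G FRET fluorescence.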
# [3] = molecular target: Progesterone receptor (Homo sapiens) (UniProt P06401); experiment: qHTS assay to identify small molecule antagonists of the progesterone receptor (PR) signaling pathway (AID 1346795; active = well fitted inhibition curve with a large enough effect in the signal ratio in the repeat runs, not every such curve was filed as active; the % refers to the signal ratio; also: potency is read from the fitted curve at half-maximal effect)
# In short: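 PR-UAS-bla HEK293T cells carrying a UAS-driven beta-lactamase reporter were plated in medium with 2% charcoal-stripped FBS and rested 6 hr at 37C. Compounds were added with 1 nM R5020 (final) for 16 hr, then FRET substrate loaded 2 hr at room temperature.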
# [4] = qHTS assay to identify small molecule antagonists of the progesterone receptor (PR) signaling pathway - cell viability counter screen (AID 1346798); also: series mostly up to about 92 µM; nearly all actives have a fitted effect of over 50% in size
# In short: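 PR-UAS-bla HEK293T cells in medium with 2% charcoal-stripped FBS were treated with compounds plus R5020 for 16 hr at 37C. Cell viability was then read by CellTiter-Glo luminescence after 30 min at room temperature in the same wells.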
# [5] = qHTS assay to identify small molecule antagonists of the TGF-beta/Smad signaling pathway - cell viability counter screen (AID 1346824); also: nearly all actives have a fitted effect of over 50% in size
# In short: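 SBE-bla HEK 293T cells were plated overnight at 37 C, then given compounds in DMSO plus TGF-beta1 (added as 0.25 ng/mL solution) for 5 hr. After the bla read, CellTiter-Glo was added to the same wells and luminescence read after 30 min at room temperature.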
# [6] = qHTS assay to identify small molecule agonists of the TGF-beta/Smad signaling pathway - cell viability counter screen (AID 1346829); also: top concentration of the series differs between compounds; nearly all actives have a fitted effect of over 45% in size
# In short: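 In parallel with the Smad reporter read, viability of HEK 293T cells stably carrying SBE-bla is quantified by ATP luminescence following 5 hr compound treatment.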
# [7] = qHTS assay to identify small molecule agonists of the TGF-beta/Smad signaling pathway (AID 1346859; active = well fitted activation curve with a large enough effect in the signal ratio in the repeat runs, not every such curve was filed as active; the % refers to the signal ratio; also: series mostly up to about 77 µM)
# In short: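 HEK 293T cells stably carrying a beta-lactamase reporter driven by the Smad binding element were seeded overnight, exposed to DMSO-dissolved compounds for 5 hr at 37 C, 5% CO2, then loaded with FRET substrate for 2 hr at room temperature.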
# [8] = Human pregnane X receptor (PXR) small molecule agonists, qHTS cell viability counter screen (AID 1346977); also: nearly all actives have a fitted effect of over 50% in size
# In short: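 PXR-Luc HepG2 cells in medium with 5% charcoal-stripped FBS were pre-incubated 5hr, then exposed to compounds for 24hr at 37C. Viability was read in the same wells by CellTiter-Fluor fluorescence, reagent added after 23hr with a 1hr incubation.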
# [9] = Caspase-3/7 induction in HepG2 cells by small molecules, qHTS assay (AID 1346978); also: nearly all actives have a fitted effect of over 15% in size
# In short: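 Wild-type HepG2 cells (2,000/well) were settled 5 h at 37 C, 5% CO2, then exposed to compounds in DMSO for 17 h. Caspase-3/7 activity was read by luminescence 30 min after adding Caspase-Glo 3/7 reagent at room temperature.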
# [10] = Caspase-3/7 induction in CHO-K1 cells by small molecules, qHTS cell viability counter screen (AID 1346979); also: nearly all actives have a fitted effect of over 35% in size; also: potency is read from the fitted curve at half-maximal effect
# In short: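 Wild-type CHO-K1 cells were seeded at 1,500 per well, rested 5hr at 37 C, then exposed to compounds in DMSO. After 16hr, CellTiter-Fluor reagent was added and fluorescence read 1hr later as the viability measure.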
# [11] = Caspase-3/7 induction in CHO-K1 cells by small molecules, qHTS assay (AID 1346980); also: nearly all actives have a fitted effect of over 15% in size
# In short: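 Wild-type cells were seeded at 1,500 per well and settled 5 hr at 37 C, 5% CO2, then exposed to DMSO-dissolved compounds for 17 hr. Caspase-Glo 3/7 reagent was added, and luminescence was read after 30min at room temperature.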
# [12] = Caspase-3/7 induction in HepG2 cells by small molecules, qHTS cell viability counter screen (AID 1346981); also: series mostly up to about 92 µM; nearly all actives have a fitted effect of over 30% in size
# In short: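 Steps: seed 2,000 HepG2 cells per well; incubate 5 hr at 37 C; pin-add compounds in DMSO; incubate 16 hr; add CellTiter-Fluor; after 1 hr at 37 C and 5% CO2, read fluorescence.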
# [13] = qHTS assay to identify small molecule agonists of the progesterone receptor (PR) signaling pathway - cell viability counter screen (AID 1346799; calls by dose curve; also: nearly all actives have a fitted effect of over 45% in size; also: potency is read from the fitted curve at half-maximal effect)
# In short: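 PR-UAS-bla HEK293T cells, 3,000 per well in medium with 2% charcoal-stripped FBS, were preincubated 6 hr at 37C, then exposed to compounds for 16 hr; viability was read as CellTiter-Glo luminescence after 30 min at room temperature.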
# [14] = molecular target: Thyrotropin-releasing hormone receptor (Homo sapiens) (UniProt P34981); experiment: qHTS assay to identify small molecule antagonists of the thyrotropin-releasing hormone receptor (TRHR) signaling pathway (AID 1346877; active = well fitted inhibition curve with a large enough effect in the repeat runs, not every such curve was filed as active; also: series mostly up to about 51 µM)
# Thyrotropin-releasing hormone receptor (Homo sapiens), sequence (P34981 whole entry, looked up): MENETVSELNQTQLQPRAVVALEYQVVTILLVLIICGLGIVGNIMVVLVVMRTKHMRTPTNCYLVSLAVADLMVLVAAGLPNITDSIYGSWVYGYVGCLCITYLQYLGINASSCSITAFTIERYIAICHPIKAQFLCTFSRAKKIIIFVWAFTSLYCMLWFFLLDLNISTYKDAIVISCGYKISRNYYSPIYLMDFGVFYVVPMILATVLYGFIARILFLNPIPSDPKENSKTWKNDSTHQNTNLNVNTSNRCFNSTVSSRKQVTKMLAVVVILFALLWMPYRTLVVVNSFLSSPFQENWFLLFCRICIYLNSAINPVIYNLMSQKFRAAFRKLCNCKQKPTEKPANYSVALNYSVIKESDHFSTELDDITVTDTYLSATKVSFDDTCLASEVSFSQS
# In short: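 Cells (TRHR-HEK293) are plated and kept 18 h at 37 °C/5% CO2. A calcium-sensitive dye is added for 2 h, compound follows for 5 min at room temperature, and TRH is then given at 1 nM final.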
# [15] = molecular target: Thyrotropin-releasing hormone receptor (Homo sapiens) (UniProt P34981); experiment: qHTS assay to identify small molecule agonists of the thyrotropin-releasing hormone receptor (TRHR) signaling pathway (AID 1346891; calls by dose curve; also: series mostly up to about 58 µM)
# In short: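 TRHR-expressing HEK293 cells were plated 18 h at 37 °C/5% CO2, loaded with calcium dye 2 h at 37 °C, then given compound in DMSO; fluorescence was read kinetically for 3 min at 1 s intervals.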
# [16] = molecular target: Nuclear receptor subfamily 1 group I member 2 (Rattus norvegicus) (UniProt Q9R1A7); experiment: Rat pregnane X receptor (rPXR) activation by small molecules, qHTS assay (AID 1346983); details: rPXR luciferase reporter cells, One-Glo luminescence, 24 h; max activation: stronger effect = higher value; also: nearly all actives have a fitted effect of over 20% in size
# Nuclear receptor subfamily 1 group I member 2 (Rattus norvegicus), sequence (Q9R1A7 whole entry, looked up): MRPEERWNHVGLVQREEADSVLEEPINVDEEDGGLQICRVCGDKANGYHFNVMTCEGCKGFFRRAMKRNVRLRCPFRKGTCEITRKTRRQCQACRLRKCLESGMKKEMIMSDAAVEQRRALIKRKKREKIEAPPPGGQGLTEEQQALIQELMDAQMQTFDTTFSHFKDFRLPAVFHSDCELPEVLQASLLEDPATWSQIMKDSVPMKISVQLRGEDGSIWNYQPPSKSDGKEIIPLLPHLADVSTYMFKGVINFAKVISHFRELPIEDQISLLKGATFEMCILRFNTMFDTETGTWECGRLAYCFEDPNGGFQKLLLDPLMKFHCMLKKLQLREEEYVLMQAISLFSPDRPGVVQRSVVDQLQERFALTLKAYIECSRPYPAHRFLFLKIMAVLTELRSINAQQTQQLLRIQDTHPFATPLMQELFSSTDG
# In short: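 Cell-based rPXR luciferase reporter assay, 2,000 cells per well, rested 5hr at 37 C before compound addition in DMSO, then 24 hr at 37 C. One-Glo reagent was added and luminescence read after 30 min at room temperature.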
# [17] = molecular target: Nuclear receptor subfamily 1 group I member 2 (Homo sapiens) (UniProt O75469); experiment: CYP3A4 induction through human pregnane X receptor (PXR) by small molecules, qHTS assay (AID 1346984); also: nearly all actives have a fitted effect of over 40% in size
# Nuclear receptor subfamily 1 group I member 2 (Homo sapiens), sequence (O75469 whole entry, looked up): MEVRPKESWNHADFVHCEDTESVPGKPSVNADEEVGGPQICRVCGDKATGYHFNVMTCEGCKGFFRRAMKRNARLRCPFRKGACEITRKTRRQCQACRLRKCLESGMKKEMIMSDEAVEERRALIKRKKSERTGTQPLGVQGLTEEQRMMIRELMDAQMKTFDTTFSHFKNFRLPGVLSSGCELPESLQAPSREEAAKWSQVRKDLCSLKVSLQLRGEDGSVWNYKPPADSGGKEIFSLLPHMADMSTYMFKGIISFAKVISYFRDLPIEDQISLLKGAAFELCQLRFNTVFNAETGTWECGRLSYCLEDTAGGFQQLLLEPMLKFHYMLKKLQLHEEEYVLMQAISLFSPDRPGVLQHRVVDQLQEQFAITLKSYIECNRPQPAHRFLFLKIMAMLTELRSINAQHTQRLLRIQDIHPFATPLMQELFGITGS
# In short: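 Steps: seed DPX-2 cells, 5 hr at 37C; pin-transfer compounds; 24 hr at 37C; add Luciferin-IPA (3uM final), 3 hr at 37C; add One-Glo, 30 min RT; read luminescence.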
# [18] = molecular target: Nuclear receptor subfamily 1 group I member 2 (Homo sapiens) (UniProt O75469); experiment: Human pregnane X receptor (PXR) activation by small molecules, qHTS assay (AID 1346985); also: nearly all actives have a fitted effect of over 40% in size
# In short: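 DPX-2 cells (HepG2 co-transfected with a PXR response element and a CYP3A4-promoter luciferase construct) were seeded at 2,000 per well, rested 5 hr at 37C, then exposed to DMSO-dissolved compounds for 24 hr. Activation was read as luciferase luminescence.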
# [19] = molecular target: Cytochrome P450 2D6 (Homo sapiens) (UniProt P10635); experiment: Cytochrome P450 Family 2 Subfamily D Member 6 (CYP2D6) small molecule antagonists: luciferase reporter qHTS assay (AID 1671196); also: nearly all actives have a fitted effect of over 50% in size; also: potency is read from the fitted curve at half-maximal effect
# Cytochrome P450 2D6 (Homo sapiens), sequence (P10635 whole entry, looked up): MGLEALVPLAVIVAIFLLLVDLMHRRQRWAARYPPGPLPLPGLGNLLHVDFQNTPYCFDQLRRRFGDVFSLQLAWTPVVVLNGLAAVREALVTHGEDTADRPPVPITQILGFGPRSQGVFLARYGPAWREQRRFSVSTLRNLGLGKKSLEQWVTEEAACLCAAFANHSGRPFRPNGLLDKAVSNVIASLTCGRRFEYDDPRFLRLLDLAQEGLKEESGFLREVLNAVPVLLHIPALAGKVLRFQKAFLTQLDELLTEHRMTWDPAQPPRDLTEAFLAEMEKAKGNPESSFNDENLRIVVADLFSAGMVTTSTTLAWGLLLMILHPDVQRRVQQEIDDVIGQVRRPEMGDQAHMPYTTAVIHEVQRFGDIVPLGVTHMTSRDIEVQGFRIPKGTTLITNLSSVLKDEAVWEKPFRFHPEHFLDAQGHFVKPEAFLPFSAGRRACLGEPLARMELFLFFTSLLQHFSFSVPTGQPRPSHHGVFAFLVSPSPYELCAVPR
# In short: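 P450-Glo format: CYP2D6 converts a proluciferin substrate to luciferin in an NADPH-driven reaction lasting 1 h at room temperature. Light output, proportional to CYP2D6 activity, reflects interference by test chemicals.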
# [20] = molecular target: Nuclear receptor subfamily 1 group I member 2 (Homo sapiens) (UniProt O75469); experiment: Human pregnane X receptor (PXR) small molecule agonists, qHTS assay (AID 1346982); also: nearly all actives have a fitted effect of over 35% in size
# In short: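 Agonist mode qHTS: PXR-Luc HepG2 cells plated 5 hr before DMSO-dissolved compounds were pinned in, cultured 24 hr at 37 C, 5% CO2; ONE-Glo luminescence readout.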
Compound,Potency [1],Potency [2],Potency [3],Potency [4],Potency [5],Potency [6],outcome [7],Potency [8],Potency [9],Potency [10],Potency [11],Potency [12],Potency [13],Potency [14],Potency [15],max activation [16],Potency [17],Potency [18],Potency [19],Potency [20]
CCCCCCOCCOCCO,inactive,inactive,inactive,inactive,inactive,inactive,inactive,inactive,inactive,inactive,inactive,inactive,,,,,,,,
[O-]/[N+](=N\O)c1ccccc1,inactive,inactive,,inactive,inactive,inactive,inactive,inactive,inactive,inactive,inactive,inactive,inactive,inactive,inactive,,,,,
CC1(C)C(C=C(Cl)Cl)C1C(=O)OCc1cccc(Oc2ccccc2)c1 (centres undefined),inactive,inactive,,inactive,inactive,inactive,inactive,inactive,inactive,inactive,inactive,inactive,,inactive,inactive,4.94% (inactive),inactive,inactive,,
COCCOCCOCCO,inactive,inactive,,inactive,inactive,inactive,inactive,inactive,inactive,inactive,inactive,inactive,inactive,inactive,inactive,,,,,
Oc1ccc(C(c2ccc(O)cc2)C(Cl)(Cl)Cl)cc1,inactive,,12.1 µM (active),,inactive,inactive,inactive,inactive,inactive,54.5 µM (active),inactive,,inactive,inactive,inactive,,,,inactive,
CCO[Si](CCCNC(N)=O)(OCC)OCC,inactive,inactive,inactive,inactive,inactive,inactive,inactive,inactive,inactive,inactive,inactive,,,,,,,,,inactive
Cc1ccc([N+](=O)[O-])c(C)c1,inactive,inactive,inactive,,inactive,inactive,inactive,inactive,inactive,inactive,inactive,,19.3 µM (active) and inactive,inactive,inactive,,,,,inactive
C[C@]12CC[C@@H]3c4ccc(O)cc4CC[C@H]3[C@@H]1CC[C@@H]2O,inactive,,,,inactive,inactive,inactive,inactive,,61 µM (active) and 61.1 µM (active),inactive,inactive,,inactive,inactive,-1.66% (inactive),,,8.92 µM (active) and inactive,
CCOC(=O)C(C)Oc1ccc(Oc2cnc3cc(Cl)ccc3n2)cc1 (centres undefined),inactive,inactive,inactive,inactive,inactive,inactive,,inactive,inactive,inactive,inactive,inactive,,,,,,,32.5 µM (active),
